Screening results (PubChem BioAssay)
Shown are actives, neighbours in structure and some others; about 10% of the full set was active somewhere.
GPT2 inhibitor – inhibitors of human GPT2 alanine aminotransferase | Q8TD30 | Recombinant GPT2, coupled pyruvate oxidase/HRP Amplex Red fluorescence | Potency, µM (top dose mostly 57.7 µM), without a hit: at the top dose activity change, negative = inhibition, most hits filed as inhibitors | actives 0.25% (n = 100,000) | AID 1671188; also: nearly all actives have a fitted effect of over 60% in size
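Recombinant GPT2 (10ng/uL) with 250uM a-KG and 2mM L-alanine, 30 min at room temperature, in HEPES pH 7.5 buffer. Pyruvate detected by pyruvate oxidase/HRP/Amplex Red fluorescence after 30 min in the dark; AOA (50uM) as positive control.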
NPR1 antag – antagonists of human natriuretic peptide receptor Npr1; AID 1347048; HEK293 hNpr1 GloSensor cGMP, ANP-stimulated luminescence; actives 1.6% (n = 76,000); Potency, µM (titrated, usually from 46.3 µM), for inactives: top-dose activity change, negative = inhibition, actives largely listed as inhibitors; calls by dose curve; also: nearly all actives have a fitted effect of over 60% in size
Target sequence (P16066 whole entry, looked up): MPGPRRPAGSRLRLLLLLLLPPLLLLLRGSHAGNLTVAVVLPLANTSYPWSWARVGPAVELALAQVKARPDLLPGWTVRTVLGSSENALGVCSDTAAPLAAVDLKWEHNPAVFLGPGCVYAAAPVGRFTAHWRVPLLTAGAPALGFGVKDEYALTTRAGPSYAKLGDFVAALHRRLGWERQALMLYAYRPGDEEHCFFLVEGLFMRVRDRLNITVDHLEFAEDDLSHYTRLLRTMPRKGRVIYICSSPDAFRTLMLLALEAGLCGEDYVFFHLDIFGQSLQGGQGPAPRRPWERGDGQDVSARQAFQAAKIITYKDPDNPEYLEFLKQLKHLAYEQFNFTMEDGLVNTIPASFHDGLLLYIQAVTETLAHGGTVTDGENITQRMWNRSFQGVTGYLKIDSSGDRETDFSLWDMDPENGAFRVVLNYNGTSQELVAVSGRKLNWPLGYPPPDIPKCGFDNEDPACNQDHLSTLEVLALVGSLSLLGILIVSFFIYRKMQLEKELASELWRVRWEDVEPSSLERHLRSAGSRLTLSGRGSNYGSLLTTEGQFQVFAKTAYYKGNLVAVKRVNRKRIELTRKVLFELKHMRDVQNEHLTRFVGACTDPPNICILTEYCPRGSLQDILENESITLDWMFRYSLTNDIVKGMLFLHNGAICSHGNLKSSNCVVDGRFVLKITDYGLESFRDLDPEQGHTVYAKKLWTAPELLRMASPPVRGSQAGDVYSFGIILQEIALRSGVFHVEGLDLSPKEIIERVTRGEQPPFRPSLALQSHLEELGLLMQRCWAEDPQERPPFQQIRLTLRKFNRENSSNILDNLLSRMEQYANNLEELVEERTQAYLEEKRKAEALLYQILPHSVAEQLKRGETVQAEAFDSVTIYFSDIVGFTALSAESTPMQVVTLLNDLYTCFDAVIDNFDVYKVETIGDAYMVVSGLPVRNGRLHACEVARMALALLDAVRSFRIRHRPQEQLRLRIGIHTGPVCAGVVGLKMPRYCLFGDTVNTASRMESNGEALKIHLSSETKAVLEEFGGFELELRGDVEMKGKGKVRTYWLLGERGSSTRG
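HEK293 cells stably expressing human Npr1 and cGMP GloSensor pGS-40F, loaded 2 h with 2% GloSensor reagent, given compound 30 min at room temperature. Luminescence read before and 20 min after 0.1 nM hNppA.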
3T3 cytotox – NIH 3T3 cell cytotoxicity. NIH 3T3 viability, CellTiter-Glo ATP luminescence, 48-72 h. Potency, µM (titrated, usually from 96.7 µM), for the others: at the top dose activity change, negative = cytotoxicity, most hits filed as inhibitors. actives 4.3% (n = 94,000); also: nearly all actives have a fitted effect of over 55% in size
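First NIH 3T3 cells are plated at 400 cells/well; next compound is pinned in; then plates incubate 48 or 72 hr at 37 °C; finally CellTiter-Glo is added and luminescence read after 10 min.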
HEK cytotox – kills HEK 293 cells. actives 6.6% (n = 94,000). AID 1345083. Potency, µM (titrated, usually from 115 µM), without a hit: at the highest dose activity change, negative = cytotoxicity, actives largely listed as inhibitors. HEK 293 viability, ATP luminescence (CellTiter-Glo), 48-72 h; also: nearly all actives have a fitted effect of over 60% in size
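Read-out: CellTiter-Glo ATP luminescence. Cells: HEK 293, 250 cells/well. Exposure: 48 or 72 hr, 37 degree Celsius.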
FLuc inh – inhibitors of firefly (Photinus pyralis) luciferase; P08659; purified P. pyralis luciferase, luminescence, biochemical; Potency, µM (series often up to 115 µM), hits mostly inhibitors; actives 2.5% (n = 76,000); AID 1347043; also: nearly all actives have a fitted effect of over 65% in size
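Inhibitors were tested against purified firefly luciferase in a biochemical, low-substrate format (both substrates at 10uM) and luminescence measured with a CCD imager.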
Numbers without * were called inactive; i = inactive; ? = inconclusive; nt = not tested or not shown; [ ] = remark or other dose. Unless noted, calls follow the shape of the dose curve; as a rule, active = well fitted curve in the direction sought with a large enough effect; inconclusive = small, poorly fitted or top-dose-only effect, or another doubt; inactive = no such curve, though single readings can be large; an effect the other way counts as inactive or inconclusive. % is scaled to controls: 0 for no effect and ±100 for the full control effect; potency is read from the fitted curve at half-maximal effect.

SMILES	GPT2 inhibitor	NPR1 antag	3T3 cytotox	HEK cytotox	FLuc inh
COC(=O)[C@@H]1Cc2c([nH]c3ccccc23)[C@H]2C[C@H](NC[C@H]3CCCO3)C[C@@H](c3ccccc3F)N21	-5.6%	0.3%	35.5µM*	?	i
O=C(Nc1ccc(C(F)(F)F)cc1)N[C@H]1[C@H](O)[C@H](O)C[C@@H]1c1ccccc1	i	-13.4%[70.6 µM]	79.4µM*	?	i
CCc1nc2c(c(-c3ccc(Cl)cc3)n1)CN(C(=O)c1ccc(C(F)(F)F)cc1)CC2	-7.7%	5.4%	?	?	i
COCCN1C(=O)CCc2cc(NC(=O)c3ccc(C)c(C)c3)ccc21	-23.5%	1.7%	?	?	?
O=C(N1CCCC(n2cc(-c3nc(-c4ccccc4)no3)nn2)C1)C1(c2ccccc2)CC1 (centres undefined)	2.4%	14.1µM*	?	44.7µM*	?
C#CCNC(=O)C1CCCN(Cc2cccc(-c3ccccc3OC)c2)C1 (centres undefined)	4.3%	nt	?	?	nt
O=C(COc1ccccc1)N1CCN(C(=O)c2nnn3c2COC(c2ccccc2)C3)CC1 (centres undefined)	i	-21.1%	?	?	i
COC(=O)CNC(=O)c1cc(-c2cccc(F)c2)nc2c1cnn2C	nt	nt	?	-13.4%[172 µM]	nt
CCCCCNC(=O)c1noc(-c2ccccc2F)n1	-30.7%	-8.8%	?	?	?
COc1cccc(C(=O)NCC2CCCN(Cc3ccccn3)C2)c1OC (centres undefined)	i	-3.1%	-17.0%	-9.8%	i
CSc1cccc(NC(=O)c2ccc3c(c2)N(C)C2CCCCN2C3=O)c1 (centres undefined)	i	-7.1%	?	39.8µM*	?
C#CCNC(=O)C1CCCN(Cc2cccc(-c3ccc(F)cc3F)c2)C1 (centres undefined)	1.7%	nt	?	44.7µM*	nt
CC(C)C[C@@H]1N[C@H](C(=O)NCc2ccccn2)Cc2c[nH]c3cccc1c23	1.1%[88.5 µM]	-18.3%[70.6 µM]	?	28.2µM*	i
CN(C(=O)CN1C(=O)NC2(CCCCC2)C1=O)C1CCCCC1	i	5.2%	i	4.1%	i
CCCCc1cc(C[C@H]2CNCC[C@H]2CC(=O)Nc2nccs2)no1	4.4%[88.5 µM]	-11.9%[70.6 µM]	?	?	63.1µM*
COc1ccccc1C(=O)N1CC(CNc2cccnc2)C2(C1)CN(c1ccccc1)C2 (centres undefined)	-8.9%[88.5 µM]	-5.8%[70.6 µM]	?	?	i
O=[S+]1([O-])NCC2(CCN(Cc3cccc4ccccc34)CC2)Nc2ccccc21	i	12.0%	?	?	i
COC(=O)C1=COC(OC2OC(CO)C(O)C(O)C2O)C2C(COC(=O)/C=C/c3ccc(O)c(O)c3)C(O)C(O)C12 (centres undefined)	i	nt	nt	nt	nt
O=C(NCCOc1ccccc1)c1nc2c(o1)CCN(Cc1ccsc1)CC2	i	-11.0%[70.6 µM]	?	?	i
CCCCN1CCN(c2nc(-c3ccccc3)nc3c2CCNC3)CC1=O	-1.6%	-0.9%	?	79.4µM*	i
Cn1ncc2c(C(=O)NC3CCCCCC3)cc(C(C)(C)C)nc21	i	nt	?	35.5µM*	nt
COc1ccc(-c2cc3c(=O)n(CCNC(=O)c4ccccn4)ccn3n2)cc1	-19.2%	-10.9%	-27.1%	-26.9%	7.94µM*
O=C1CO[C@H]2CCN(Cc3ccccc3)CC[C@@H]2N1c1ccccc1	i	-15.1%[70.6 µM]	-24.4%[138 µM]	?	i
O=C(O)c1cc2c(s1)CCN(C(=O)c1ccc(F)cc1)C2	4.4%	0.9%	-9.1%	-2.4%	i
Cc1noc(-c2ccc(OC3CN(C(=O)C(C)Oc4ccccc4)C3)cc2)n1 (centres undefined)	-14.4%	?	?	?	i
SMILES	GPT2 inhibitor	NPR1 antag	3T3 cytotox	HEK cytotox	FLuc inh
CC(C)NC(=O)N[C@H]1CCN2C(=O)c3cc(-c4ccc(F)cc4F)ccc3NC(=O)[C@H]12	-26.5%[88.5 µM]	-5.7%[70.6 µM]	-28.3%[174 µM]	?	i
CCN(CC)C(=O)C[C@@H]1CCNC[C@@H]1Cc1cc(-c2ccccc2)on1	0.5%[88.5 µM]	-1.3%[70.6 µM]	?	?	i
Cc1ccc(CCNC(=O)C2CCN(c3cc(C(F)(F)F)nc(C)n3)CC2)cc1	-6.3%	-23.0%	-29.0%	?	i
O=C(NC1CCN(c2nccc(Nc3ccccc3Cl)n2)CC1)c1ccc(C(F)(F)F)cc1	i	nt	31.6µM*	39.8µM*	nt
Cc1cccc2nc(C(=O)N3CCn4nc(Cc5ccccc5)cc4C3)cn12	0.8%	?	?	44.7µM*	i
CSc1ccc(-c2cccc(CN3CCC(NC(=O)Nc4ccccc4F)CC3)c2)cc1	nt	nt	12.6µM*	17.8µM*	nt
COc1cncc(-c2nc(-c3c(C)noc3C)cc3c2cc(C)n3CCN(C)C)c1	i	-5.7%[70.6 µM]	22.4µM*	89.1µM*	i
O=C(c1ccc(-c2ccc(N3CCSCC3)nc2)cc1)N1CCCCC1	i	10µM*	35.5µM*	?	?
CC(=O)N1CC2(CCN(Cc3cnc(N)nc3)CC2)CC1C(=O)O (centres undefined)	?	-9.7%	-14.6%	3.5%	i
O=C(NCc1cccs1)C1CCCCN1Cc1ccc(-c2ccsc2)cc1 (centres undefined)	-20.5%	nt	25.1µM*	28.2µM*	nt
O=c1cc2c(nn1Cc1cccc(Br)c1)CCCCC2	?	0.9%	?	?	31.6µM*
Cc1oc(C(O)c2ccccc2F)nc1C(=O)Nc1ccc(C(N)=O)cc1 (centres undefined)	-1.6%[88.5 µM]	?	?	?	i
O=C(NC1CCN(c2cc(-c3ccc(F)cc3)[nH]n2)CC1)c1cccc(F)c1	i	-27.8%	?	?	i
O=C(CN1C(=O)C(c2ccccc2)=NC12CCCC2)NCc1ccc(F)cc1	i	-23.1%	?	39.8µM*	i
COc1ccccc1CNC(=O)C1CCCN(Cc2cccc(-c3ccc(F)cc3F)c2)C1 (centres undefined)	i	nt	?	?	nt
COc1ccc(NC(=O)N2CCCC(Cn3c(C4CC4)nc4cccnc43)C2)cc1Cl (centres undefined)	-18.2%	-9.8%	?	70.8µM*	i
O=C(c1ccccc1F)N1CCCC(C(=O)N2CCC(c3nc4ncccc4[nH]3)CC2)C1 (centres undefined)	i	nt	i	-2.1%	nt
CCCN(C)c1nccnc1OC1CCN(C(=O)Cc2ccccc2OC)C1 (centres undefined)	i	-11.2%	?	?	35.5µM*
COc1ccccc1C(=O)NC1CCCN(c2ccnc3ccnn23)C1 (centres undefined)	i	nt	?	?	nt
C#CCNC(=O)C1CCc2nnc(C3CCN(C(=O)Nc4ccc(Cl)cc4)CC3)n21 (centres undefined)	i	nt	4.9%	i	nt
